Laboratory results: PubChem BioAssay AID602252 (Broad Institute, 2012)
Screen size: about 300,000 compounds; about 2,700 (0.9%) were called active. Many of the other results were omitted from the sample, so actives are more common in it than they were. A number with no mark means an inactive call.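 How the source made its calls: active means mean inhibition of at least 30% with at least half of replicates also reaching 30%; inconclusive means no clear call, values can overlap the other calls; inactive means the rest.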

The compounds below were run against Golgi-associated PDZ and coiled-coil motif-containing protein (Homo sapiens) (UniProt Q9HD26) (assay: blockade of CAL PDZ-reporter peptide interaction – biochemical, fluorescence polarization, untagged CAL PDZ, HTS, primary screen (AID 602252;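 further: 0% = DMSO neutral control and 100% = excess unlabeled competitor peptide PRC23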)). Details: purified CAL PDZ, TMR-peptide fluorescence polarization, 1 h; at 24.9 µM; stronger effect = higher value.

| Compound | inhibition |
| --- | --- |
| NN=C(NN=Cc1ccccc1)c1ccccc1 | -2.94% |
| COc1ccc(C(CNC(=O)c2cccnc2SC)N2CCOCC2)cc1 (stereo not given) | -3.62% |
| CSc1ncccc1C(=O)NCC(c1ccco1)N1CCCCC1 (stereo not given) | 63.8% (active) |
| CSc1ccc(-c2c(C#N)c(N)nc3c2c(C)nn3-c2ccccc2)cc1 | -0.521% |
| CCN(CC(=O)NCc1ccco1)S(=O)(=O)c1ccc(F)cc1 | -5.17% |
| Cc1c(NS(=O)(=O)c2cccc(C(=O)Nc3ccc(SC(F)F)cc3)c2)c(=O)n(-c2ccccc2)n1C | -2.68% |
| COc1ccccc1NC1=NC(c2ccc(Cl)cc2)N=C(N)N1 (stereo not given) | 2.25% |
| Cc1ccc(NC(=O)c2cccc(S(=O)(=O)N3CCCc4ccccc43)c2)nc1 | 44.8% (active) |
| O=C(OCC(=O)N1CCOCC1)c1ccc(N2CCOCC2)c([N+](=O)[O-])c1 | 53.8% (active) |
| COc1cc(/C=C2/C(=O)ON=C2C)ccc1OCc1ccccc1F | -3.18% |
| O=C(c1cccc(S(=O)(=O)N2CCCCCC2)c1)N1CCN(Cc2ccccc2)CC1 | -6.1% |
| CCOC(=O)C(=O)Nc1nc(-c2ccccc2)c(CC)s1 | 65.4% (active) |
| CC(C)(C)C(=O)Nc1cccc(-c2ccc[nH]2)n1 | -1.63% |
| CCOc1ccc(NC(=O)CN(C)CC(=O)NC(C)c2ccccc2)cc1OCC (stereo not given) | 39.5% (active) |
| CN(C)S(=O)(=O)c1cccc(NC(=O)COc2ccc3ccccc3c2)c1 | -3.42% |
| CC(=O)Nc1ccc(NC(=O)COc2ccc(-c3ccccc3)cc2)cc1 | -4.37% |
| O=C(NCc1ccccc1)c1cccc(NC(=O)C2CCCCC2)c1 | -1.61% |
| O=C(COC(=O)c1ccco1)Nc1ccc(Cl)cn1 | -5.62% |
| Cc1ccc(NC(=O)C2CCC(C(C)(C)C)CC2)cc1S(=O)(=O)N1CCOCC1 (stereo not given) | -5.24% |
| CC(=O)Nc1ccc(S(=O)(=O)NCCC(=O)N2CCN(c3ccccc3Cl)CC2)cc1 | -2.76% |
| C/C=C/c1ccc(OCC(=O)NNC(=O)CN(C)S(=O)(=O)c2ccc(C)cc2)c(OC)c1 | -0.216% |
| CC(=O)c1ccc(OCC(O)CN2CCN(S(=O)(=O)c3cccc(Br)c3)CC2)cc1 (stereo not given) | 35% (active) |
| S=C(c1ccc(-c2ccccc2)o1)N1CCCCC1 | 54.6% (active) |

| Compound | inhibition |
| --- | --- |
| COc1ccc(CCNC(=O)COc2cc(C)cc3oc(=O)c(C)c(C)c23)cc1OC | -1.33% |
| Cc1cc(S(=O)(=O)NCc2ccccn2)c(Cl)cc1Cl | -2.31% |
| CCO[C@@H]1OC(C(=O)N2CCOCC2)=C[C@H](C)[C@H]1CCCO | -0.99% |
| COC(=O)[C@]1(Cc2ccccc2)N[C@H](CN(C)S(=O)(=O)c2ccc(OC(F)(F)F)cc2)[C@@H]2C(=O)N(Cc3ccccc3)C(=O)[C@@H]21 | -5.9% |
| CN(C(=O)c1cccc(NC(=O)C2CCN(C(=O)OC(C)(C)C)CC2)c1)C1CCC1 | -3.04% |
| O=C(CNC(=O)c1cc(S(=O)(=O)N2CCOCC2)ccc1N1CCCC1)Nc1ccc(F)c(F)c1 | -2.42% |
| CN(C(=O)c1ccno1)c1nnc(-c2cccnc2)s1 | 79.5% (active) |
| O=C(CSc1cccc[n+]1[O-])c1ccc(-c2ccccc2)cc1 | 0.814% |
| COc1ccc(CCNC(=O)c2ccc(NC(=O)CC3SC(N4CCCCC4)=NC3=O)cc2)cc1OC (stereo not given) | -1.27% |
| C=CCOc1ccc(/C=C2/C(=O)ON=C2C)cc1OCC | -3% |
| COc1cc(OC)cc(-c2c(C#Cc3ccsc3)c3cc(-c4ccc(OC)cc4F)ccc3n2C)c1 | 2.79% |
| O=C(COC(=O)CNC(=O)c1ccccc1F)NCC(F)(F)F | -0.464% |
| CCn1c(-c2ccncc2)n[nH]c1=S | -0.231% |
| COc1ccc(C(=O)Nc2cccc(/C=C(/CCC(=O)O)c3nc4ccccc4s3)c2)cc1 | -1.62% |
| COc1ccc(CNC(=O)C[C@H]2C[C@H](C(=O)N3CCOCC3)[C@@]3(C)c4[nH]c5cc(CCC(=O)N(C)C)ccc5c4CCN3C2=O)cc1OC | -5.01% |
| O=C(N[C@@H]1C/C=C\C[C@@H](CC(=O)N(CCO)Cc2ccccc2)C(=O)N[C@H](Cc2ccccc2)COC1=O)OCC1c2ccccc2-c2ccccc21 | 14.1% |
| CSc1ccccc1NC(=O)c1cnc2sc(C)cn2c1=O | -2.14% |
| COc1cccc(CNC(=O)CCC2CCCN(Cc3ccc(OC(F)F)cc3)C2)c1 (stereo not given) | 7.33% |
| O=C(c1ccc(N2CCOCC2)c([N+](=O)[O-])c1)N1CCN(c2ccccc2F)CC1 | -2.67% |
| COc1ccccc1-c1sc2ccccc2c1C#CC1(O)CCCCC1 | 0.068% |
| COc1cccc(NC(=O)N2CCC(NC(=O)C(Cc3cccc(C)c3)NC(C)=O)CC2)c1 (stereo not given) | -5.2% |
| COc1ccc(CNc2nc(NCc3ccc(OC)cc3)c3ncn(C4CCCC4)c3n2)cc1 | 2.25% |
| CC1=NN(c2ccc(Cl)c(C(=O)O)c2)C(=O)/C1=C/c1ccc(-c2ccccc2[N+](=O)[O-])o1 | 64% (active) |

| Compound | inhibition |
| --- | --- |
| O=c1[nH]c2ccc(S(=O)(=O)N3CCCC3)cc2[nH]1 | -3.37% |
| CC(C)(C)OC(=O)C[C@@H]1C/C=C\C[C@@H](CC(=O)N[C@H](CO)Cc2ccccc2)C(=O)NCCOC1=O | -9.11% |
| Cc1ccc(C(=O)NCC(c2cccs2)N(C)C)cc1S(=O)(=O)N1CCOCC1 (stereo not given) | 47.1% (active) |
| CC(C)[C@@H](C(=O)OCC(=O)c1ccc2c(c1)NC(=O)CO2)N1C(=O)c2ccccc2C1=O | -3.95% |
| CCC(Oc1ccccc1C)C(=O)Nc1ccc(S(=O)(=O)Nc2cc(C)on2)cc1 (stereo not given) | 71.5% (active) |
| CCCCNC(=O)c1ccc(-n2c(=S)[nH]c3ccccc3c2=O)cc1 | 41.5% (active) |
| O=C(Cn1cnc2c(OCc3ccccc3)ncnc21)NCc1nc2ccccc2[nH]1 | 9.79% |
| O=C(Nc1ccc2ccccc2c1[N+](=O)[O-])c1ccccc1 | 0.89% |
| CC(=O)Nc1ccc(S(=O)(=O)NCC(=O)OCC(=O)c2ccc[nH]2)cc1 | -5.59% |
| Cc1cccc(NC(=O)/C(=C\c2ccco2)NC(=O)c2ccccc2)c1 | 79.4% (active) |
| Cc1ccc(S(=O)(=O)NC[C@H]2O[C@@H](n3cnc4c(N)ncnc43)[C@H](O)[C@@H]2O)s1 | -0.852% |
| O=C(NN=Cc1ccccc1O)NN=Cc1ccccc1O | -7.2% |
| Cc1cccc(C(=O)N[C@H](C(=O)NCc2cccs2)C(C)C)c1 | -0.924% |
| Cc1nc(N)[nH]c(=O)c1Oc1cccc(C(F)(F)F)c1 | 71.1% (active) |
| Cc1csc(NC(=O)C2CCN(S(=O)(=O)c3ccccc3)CC2)n1 | 3.13% |
| CCN(CC)S(=O)(=O)c1cccc(NC(=O)c2ccc(S(=O)(=O)N3CCCC3)cc2)c1 | -1.26% |
| COc1ccc(-c2ccc3c(c2)[C@@H]2C[C@H](N(C)S(=O)(=O)c4ccccc4)[C@H]([C@H](C)O)C(=O)N2CC3)cc1 | -5.77% |
| S=C(c1ccccc1)N1CCCC1 | -2.69% |
| O=C(NCCc1c[nH]c2ccc(Cl)cc12)c1ccc([N+](=O)[O-])cc1 | -7.41% |
| Oc1ccc(/C=N/Nc2nc(-c3ccccc3F)nc3ccccc23)c(O)c1 | 4.73% |
| C=CCSc1nc2c(c(=O)[nH]c(=O)n2C)n1Cc1ccccc1 | 59.3% (active) |
| CN(C(=O)c1cccc(NC(=O)Cc2ccc([N+](=O)[O-])cc2)c1)C1CCC1 | -2.37% |
| Cc1ccc(S(=O)(=O)NCCC(=O)NCc2ccc(Cl)cc2)cc1C | 66.1% (active) |

| Compound | inhibition |
| --- | --- |
| O=C(Nc1ccc(Cl)cc1)N1CCc2[nH]c3ccccc3c2C1 | -12.5% |
| O=[N+]([O-])c1ccc(N/N=C/c2ccccc2)cc1 | 4.6% |
| COc1ccc2oc(N)nc2c1 | -0.189% |
| COc1cc(/C=C2/C(=O)ON=C2C)ccc1OCc1cccc(F)c1 | 40.4% (active) |
| O=C(CSc1nnc(CN2CCCC2)n1-c1ccc(F)cc1)c1ccc2c(c1)OCO2 | -2.04% |
| CC(CN1CCOCC1)OC(=O)c1ccc(Cl)cc1Cl (stereo not given) | -2.34% |
| O=C(NCc1cccs1)C1CCN(S(=O)(=O)c2ccc3c(c2)OCCO3)CC1 | -6.83% |
| Cc1ccccc1NCC(=O)N/N=C\c1ccc([N+](=O)[O-])s1 | -2.26% |
| CC12CCCCC1=CC(=O)CC2 (stereo not given) | 28.3% |
| CC(C)c1ccc(C=NNc2ccc([N+](=O)[O-])cn2)cc1 | -3.5% |
| CCOC(=O)c1sc2nc(C)[nH]c(=O)c2c1C | -5.61% |
| Cc1ccccc1NC(=O)CCOc1ccccc1 | -3.86% |
| COc1ccc2[nH]c3c(c2c1)CCN1C(=O)C(CC(=O)NCc2cccc(C(F)(F)F)c2)C[C@H](C(=O)N2CCOCC2)[C@@]31C (stereo not given in full) | -2.83% |
| CS(=O)(=O)N(CC(=O)Nc1ccc(F)cc1)C1CCCCC1 | -14.6% |
| COc1cccc(C=CC(=O)C=CC=Cc2ccccc2)c1 | 0.692% |
| CCCN(CCC)S(=O)(=O)c1cc2c(cc1Br)CCN2C(=O)CC | 0.953% |
| COc1ccccc1-n1nnnc1S(=O)(=O)Cc1ccc(Cl)cc1 | 95.3% (active) |
| Cn1c(-c2ccccc2)c[n+]2c1CCCCC2 | -4.71% |
| O=S(=O)(NCCc1ccccn1)c1cc(Cl)cc(Cl)c1O | -0.874% |
| O=[N+]([O-])c1ccc(NS(=O)(=O)c2ccccc2)c(Cl)c1 | -10.2% |
| CN(C)S(=O)(=O)c1cccc(NC(=S)NCc2ccc3c(c2)OCO3)c1 | -4.92% |
